Compound activity from PubChem.
Rows were chosen to be rich in hits. Some 3.3% of all compounds tested hit in one or more screens of this group.
Jurkat NFkB inh = lowers PMA/ionomycin-induced NF-kB signal in Jurkat cells; PMA/ionomycin-induced NF-kB luciferase reporter, luminescence; inhibition, % at 4 µM; 330,000 tested, 0.53% active; AID 435003; in the data active means inhibition above about 50%
SMARCA2 act = increases SMARCA2 function in MMTV reporter cells | MG213 cells, MMTV-luciferase reporter, dexamethasone, overnight | 370,000 tested, 1% active | activation, % at 9.1 µM; in the data active means activation above about 7.8%;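 further: 0% = vehicle wells and 100% = reference activator wells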
Gli-Sufu antag = blocks Gli-Sufu signaling in a luciferase reporter; Sufu-KO-LIGHT fibroblasts, Gli luciferase reporter luminescence; 340,000 tested, 0.74% active; inhibition, % at 5 µM;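 active means inhibition above about 55%, limit read from the data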;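 further: 0% = DMSO-treated cells and 100% = wells with medium but no cells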
esBAF inh = blocks esBAF chromatin remodeling in mouse ES cells. 350,000 tested, 2% active. Bmi1-luciferase knock-in reporter, 24 h; 100% = twice the neutral-well signal. reporter increase, % at 12.5 µM; in the data active means activation above about 40%;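 further: 0% = median of the plate's neutral control wells and 100% = double that signal; a rise in the Bmi1 reporter signal indicates esBAF inhibition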
697 NFkB inh = inhibitors of the PMA/ionomycin-induced NF-kB reporter in 697 B cells; inhibition, % at 4 µM; 697 B-cell NF-kB luciferase reporter, 16 h; 330,000 tested, 0.33% active; AID 435022; in the data active means inhibition above about 35%
An asterisk follows results filed as active; ? = inconclusive; nt = no result given.

SMILES	Jurkat NFkB inh	SMARCA2 act	Gli-Sufu antag	esBAF inh	697 NFkB inh
C[C@@H]1CN([C@H](C)CO)C(=O)c2cc(C#Cc3ccncc3)cnc2O[C@@H]1CN(C)C(=O)CN(C)C	nt	nt	nt	-2	nt
C[C@H](CO)N1C[C@H](C)[C@H](CN(C)C(=O)Nc2ccccc2)Oc2c(NC(=O)c3cnccn3)cccc2C1=O	nt	nt	nt	1	nt
Cc1nc(NC(=O)c2cc3ccccc3o2)ccc1Br	-64	0	-69	69*	-69
COCC(=O)N(C)C[C@@H]1Oc2cc(-c3ccncc3)ccc2S(=O)(=O)N([C@H](C)CO)C[C@@H]1C	nt	nt	nt	0	nt
COc1cccc(NC(=O)Nc2ccccc2Br)c1	-47	3	-54	59*	-39
CCCNC(=O)NC[C@H]1[C@H](c2ccc(C3=CCCC3)cc2)[C@H](CO)N1C(C)=O	nt	nt	nt	-5	nt
O=C(NCc1ccccc1)c1ccc(C(=O)NCc2ccccc2)cc1	nt	-3	0	nt	nt
NC(=O)C1CCN(c2nc(-c3cccc(Cl)c3)cs2)CC1	13	7	-95	49*	-107
N#Cc1ccccc1NC(=O)c1ccc2c(c1)OCCO2	-37	1	-34	45*	-32
C/C=C/c1ccc2c(c1)O[C@@H](CN(C)Cc1cncnc1)[C@H](C)CN([C@@H](C)CO)S2(=O)=O	nt	nt	nt	-1	nt
C[C@H]1CN([C@@H](C)CO)C(=O)c2cccc(NC(=O)Nc3ccc(C(F)(F)F)cc3)c2O[C@H]1CN(C)C(=O)Nc1ccc2c(c1)OCO2	nt	nt	nt	5	nt
CC(=O)Oc1ccc([C@@H]2COc3c(ccc4c3C=CC(C)(C)O4)C2)c(OC(C)=O)c1	-31	0	-49	50*	-61
CCOc1ncccc1C(=O)OCC(=O)c1cc(C)n(Cc2ccco2)c1C	-46	2	-11	58*	-99
COc1ccc(C2CC(c3ccc(OC)c(OC)c3)=NN2S(C)(=O)=O)cc1 (stereo not drawn)	-93	3	-96	71*	-171
Cc1ccc(-c2cc(C(=O)Nc3cc(C)on3)c3ccccc3n2)cc1	5	0	-11	nt	-11
CC(=O)Nc1ccc(NC(=O)c2cccc(-c3cc4ccccc4oc3=O)c2)cc1	-13	3	-91	66*	-95
C[C@H]1CN([C@@H](C)CO)S(=O)(=O)c2ccc(-c3cccc(C#N)c3)cc2O[C@@H]1CN(C)C(=O)c1ccncc1	nt	nt	nt	-2	nt
O=C(NCc1ccccc1)c1cccc(COc2ccccc2Cl)c1	-48	3	-89	45*	-99
COC(=O)c1ccc(OCCOc2ccccc2)cc1	-32	7	-21	46*	3
O=c1[nH]nc(-c2ccccc2)c2ccccc12	10	2	-2	-6	16
C=CCn1c(-c2ccc(OC)cc2)nc2ccccc21	-29	3	-10	41*	-44
Cc1cc(C)n2nc(SCC(=O)N3CCc4ccccc43)nc2n1	-9	2	-4	nt	-33
CC(C)NC(=O)Nc1ccc2c(c1)C(=O)N([C@H](C)CO)C[C@@H](C)[C@H](CN(C)S(=O)(=O)c1ccccc1)O2	nt	nt	nt	0	nt
CCCCOC(=O)Nc1nc2ccc(OC)cc2s1	-40	5	-45	25	-58
O=C(O)c1ccc(NNC(=S)Nc2cc(C(F)(F)F)ccc2Cl)cc1	19	0	19	54*	-58
SMILES	Jurkat NFkB inh	SMARCA2 act	Gli-Sufu antag	esBAF inh	697 NFkB inh
C/C(=N\NC(=O)c1cccc2ccccc12)c1cccs1	-33	2	-35	?	-4
COc1cc(OC)cc(-c2cc3cc(F)ccc3cn2)c1	-77	6	-61	69*	-85
CCC(=O)C1CCCN(C(=O)CCc2nnc(-c3ccc4c(c3)OCO4)o2)C1 (stereo not drawn)	-23	3	5	33	-59
Cc1ccc(S(=O)(=O)Nc2ccc3c(c2)C(=O)N([C@@H](C)CO)C[C@H](C)[C@@H](CN(C)C(=O)c2ccccc2)OCCCC[C@H](C)O3)cc1	nt	nt	nt	0	nt
CCOC(=O)c1cc2c(=Cc3ccc(N(C)C)cc3)c3ccccc3n2[n+]1C	nt	-5	76*	nt	nt
O=C(CC(SCCO)c1ccc([N+](=O)[O-])cc1)c1ccco1 (stereo not drawn)	-10	-1	-17	6	23
Cn1ncc(Cl)c1C(=O)Nc1ccc2c(c1)CCC2	-68	3	-24	52*	-69
COc1ccc(NC(=O)N(C)C[C@H]2OCCCC[C@H](C)Oc3ccc(NS(=O)(=O)c4cccs4)cc3C(=O)N([C@@H](C)CO)C[C@H]2C)cc1	nt	nt	nt	-3	nt
Cc1nc2ccccc2nc1-c1ccc([N+](=O)[O-])cc1	nt	-1	-5	12	nt
CCOC(=O)CNC(=O)c1sc(NC(=O)c2cccc(F)c2)nc1C	-9	1	-29	54*	0
CC1CCN(c2ccc3c(c2)S(=O)(=O)c2cccc(C(=O)NCc4ccc(F)cc4)c2C3=O)CC1	-31	2	-13	70*	-27
CCC(=O)Nc1nc(-c2ccccc2)ns1	-55	7	-92	43*	-75
CCCCOC(=O)Nc1ccc(C(C)C)cc1	-107	2	-103	75*	-118
Cc1cc(C(=O)COC(=O)c2ccc(O)cc2)c(C)n1Cc1ccco1	-83	2	-61	nt	-96
CO[C@@H](CN(C)Cc1cc(F)ccc1F)[C@@H](C)CN(C(=O)Nc1ccc(F)cc1)[C@H](C)CO	nt	nt	nt	1	nt
COc1ccc(C(=O)Oc2ccc(/C=N/Nc3ccc(Cl)c(C(=O)O)c3)cc2OC)cc1	11	4	-44	-2	-24
CCN(Cc1ccncc1)C(=O)c1cc(COc2ccc(F)cc2Cl)on1	-3	-2	0	14	-3
O=C(CN1CCCCCC1)Nc1cc(C(F)(F)F)ccc1Cl	-12	-6	1	-1	11
CC(=O)c1sc(N/N=C/c2cccc([N+](=O)[O-])c2)nc1C	-40	4	-43	60*	-41
O=C(NCc1ccccc1)c1cccc(COc2cc(Cl)ccc2Cl)c1	-4	2	-81	71*	-90
COC(=O)c1ccc2c(c1)C(=O)/C(=C/c1ccc(C)cc1)O2	-41	-1	-33	67*	-19
C[C@@H](NC(=O)C[C@H]1C[C@@H]2c3cc(NC(=O)NC4CCCC4)ccc3O[C@@H]2[C@H](CO)O1)c1ccccc1	nt	nt	nt	0	nt
C=CCOc1ccc(/C=N/NC(=O)CC(=O)NC2CCCCC2)cc1	-7	2	16	-7	-3
Cc1ccccc1-n1c(C)nnc1SCc1nc2ccccc2s1	-105	2	-11	69*	-101
CC1CCCN(C(=O)CCc2nnc(-c3ccc4c(c3)OCO4)o2)C1 (stereo not drawn)	-26	3	-9	42*	-16
Clc1cccc(CNc2ccn3nc(-c4ccccc4)cc3n2)c1	nt	0	nt	50*	nt
CC(C)NC(=O)Nc1ccc2c(c1)C(=O)N([C@H](C)CO)C[C@@H](C)[C@@H](CN(C)C(=O)C1CCCCC1)OCCCC[C@@H](C)O2	nt	nt	nt	3	nt
C[C@@H]1CN([C@H](C)CO)C(=O)Cc2cc(NC(=O)c3ccncc3)ccc2O[C@@H]1CN(C)S(=O)(=O)c1ccccc1	nt	nt	nt	-1	nt
NC(=O)NCCC1=CCCCC1	12	-1	21	0	14
